Hits are enriched below; roughly 3% of the tested compounds scored in any of these assays.
PPC-1+TRAIL kill: compounds killing PPC-1 cancer cells with TRAIL present (potentiator screen, no TRAIL-free arm); AID 1443; cell killing (% activity), % at 4 µM or 5 µM; PPC-1 cells + TRAIL, ATPLite viability luminescence; 0.41% of 220,000 active;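 active means cell killing above 50% in the first pass at 4 µM, then a duplicate retest at 5 µM averaging 50% or more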;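 further: plate controls were cells with TRAIL plus DMSO for no effect and medium-only wells lacking cells for full effect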
SENP7 block: SENP7 protease inhibition; inhibition, % at 5 µM; 1.5% of 330,000 active; Q9BQF6; recombinant SENP7, Z-RLRGG-aminoluciferin luminescence, 40 min;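 active means inhibition above about 50% at the single test dose, limit read from the data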;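 further: plate controls were DMSO with enzyme for no effect and no enzyme buffer wells for full effect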
SENP8 block-1: blocks human SENP8 cleavage of Nedd8 substrate | AID 602440 | 0.64% of 360,000 active | Q96LD8 | inhibition, % at 20 µM | recombinant SENP8, Nedd8 substrate fluorescence; in the data active means inhibition mostly above about 40%, no sharp cut-off; inactive means mostly below about 27%
Target sequence (Q96LD8 whole entry, looked up): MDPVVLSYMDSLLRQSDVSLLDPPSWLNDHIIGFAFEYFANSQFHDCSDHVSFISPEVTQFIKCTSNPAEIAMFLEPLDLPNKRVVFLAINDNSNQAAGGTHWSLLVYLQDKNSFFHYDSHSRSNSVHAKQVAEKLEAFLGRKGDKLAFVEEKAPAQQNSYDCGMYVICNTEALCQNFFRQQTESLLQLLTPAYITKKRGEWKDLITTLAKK
SENP8 block-2: SENP8 protease inhibition. Q96LD8. purified SENP8, Z-RLRGG-aminoluciferin cleavage, luminescence. inhibition, % at 10 µM. 1.2% of 330,000 active. AID 2540; in the data active means inhibition above about 50%
TRAIL sens C8: caspase-8 TRAIL sensitization | inhibition (viability loss, TRAIL sensitization), % at 10 µM | 1% of 360,000 active | NB7+C8 cells + TRAIL, ATPlite viability luminescence | AID 624354;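 active means compounds causing at least 50% loss of cell viability in the single-dose screen, relative to plate controls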
SENP6 inh: SENP6 protease inhibition; 1.8% of 330,000 active; AID 2599; Recombinant SENP6 catalytic domain, aminoluciferin luminescence; Q9GZR1; inhibition, % at 10 µM;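 active means inhibition above about 50% at the single tested dose, limit read from the data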;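 further: plate controls were DMSO wells with enzyme for no effect and DMSO wells lacking enzyme for full effect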
SENP8 confirm: human SENP8 inhibition, confirmed | shares compounds with SENP7 block | Recombinant SENP8, Z-RLRGG-aminoluciferin luminescence, 60 min | inhibition, % at 12.5 µM | 40% of 6,200 active | AID 488912;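 active means mean inhibition across replicates above about 50%, limit read from the data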
SENP6 conf: human SENP6 inhibition, confirmed | recombinant SENP6, Z-RLRGG-aminoluciferin luminescence | AID 488915 | inhibition, % at 12.5 µM | shares compounds with SENP7 block | 58% of 6,200 active
SENP7 confirm: human SENP7 inhibition, confirmed | shares compounds with SENP7 block | recombinant SENP7, Z-RLRGG-aminoluciferin luminescence, 40 min | inhibition, % at 12.5 µM | 69% of 6,200 active
Casp3 SENP sel: inhibits human caspase-3 in SENP selectivity test; shares compounds with SENP7 block; purified caspase-3, Z-DEVD-aminoluciferin luminescence, 60 min; inhibition, % at 12.5 µM; 60% of 6,200 active;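 active means mean inhibition above about 50%, limit read from the data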;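 further: plate controls were enzyme with DMSO for no effect and wells without caspase-3 for full effect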
Target sequence (P42574 28-227 limits assumed): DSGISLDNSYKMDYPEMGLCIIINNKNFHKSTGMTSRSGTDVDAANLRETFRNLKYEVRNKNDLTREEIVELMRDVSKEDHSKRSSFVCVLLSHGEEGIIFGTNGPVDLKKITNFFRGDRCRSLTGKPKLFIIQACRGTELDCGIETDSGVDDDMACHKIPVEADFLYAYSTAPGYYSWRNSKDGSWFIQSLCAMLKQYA
Luc interf: luminescence interference (SENP counter-screen). shares compounds with SENP7 block. inhibition, % at 12.5 µM. Pre-incubated SENP8/Z-RLRGG-aminoluciferin, luciferase luminescence interference. AID 488919. 39% of 6,200 active;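 active means mean inhibition above about 50% when retested at one dose, limit read from the data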;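 further: plate controls were DMSO wells with completed reaction for no effect and substrate without enzyme for full effect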
* marks the source's active call; other numbers are inactive results.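 How the source made its calls, unless noted: active means mean inhibition above about 50% in the one-dose retest (limit read from the data); inactive means the rest.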

For O=C(OCc1cn([C@H]2CN(C(=O)C3CCCCC3)[C@@H](c3ccc(Cl)cc3)C[C@@H]2O)nn1)c1ccccc1 the results were SENP8 block-1 2 and TRAIL sens C8 39.
For CCOc1ccc(Nc2ccc([N+](=O)[O-])c3nonc23)cc1 the results were SENP7 block 37, SENP8 block-1 39, SENP8 block-2 65*, TRAIL sens C8 6, SENP6 inh 71*, SENP8 confirm 64*, SENP6 conf 60*, SENP7 confirm 84*, Casp3 SENP sel 61* and Luc interf 65*.
Cc1c(N2C(=O)/C(=C/c3ccccc3)SC2=S)c(=O)n(-c2ccccc2)n1C was read as PPC-1+TRAIL kill 9, SENP7 block 13, SENP8 block-1 24, SENP8 block-2 1, TRAIL sens C8 0 and SENP6 inh -10.
`Cc1occc1C(=O)N/N=C/C=C/c1ccc(N(C)C)cc1` gave SENP7 block 46, SENP8 block-1 -386, SENP8 block-2 39, TRAIL sens C8 22 and SENP6 inh 50.
`Cc1nn2cc(-c3ccc(Cl)cc3)nc2s1` gave PPC-1+TRAIL kill -8, SENP7 block 87*, SENP8 block-1 11, SENP8 block-2 54*, TRAIL sens C8 19, SENP6 inh 81*, SENP8 confirm -4, SENP6 conf 3, SENP7 confirm 26, Casp3 SENP sel 24 and Luc interf 4.
Fc1ccc(Nc2ccc3ccccc3n2)c(F)c1 was read as PPC-1+TRAIL kill 28, SENP7 block 99*, SENP8 block-1 -415, SENP8 block-2 95*, TRAIL sens C8 40, SENP6 inh 95*, SENP8 confirm 98*, SENP6 conf 99*, SENP7 confirm 103*, Casp3 SENP sel 95* and Luc interf 93*.
For CCN(CC)S(=O)(=O)c1ccc(N=Nc2c(C)[nH]n(C(N)=S)c2=O)cc1 the results were PPC-1+TRAIL kill 14, SENP7 block 18, SENP8 block-1 36, SENP8 block-2 17, TRAIL sens C8 15, SENP6 inh 54*, SENP8 confirm 41, SENP6 conf 37, SENP7 confirm 72*, Casp3 SENP sel 56* and Luc interf 18.
`CC1CN(C(=O)CSc2nc(N)cc(N)n2)CC(C)O1` (centres undefined) gave SENP7 block -1, SENP8 block-1 -5, SENP8 block-2 -11, TRAIL sens C8 -4 and SENP6 inh -17.
For O=C1C(Cl)=C(N2CCCCC2)C(=O)C(Cl)=C1c1cnc(N2CCCCC2)s1 the results were PPC-1+TRAIL kill -7, SENP7 block 8, SENP8 block-1 -19, SENP8 block-2 11, TRAIL sens C8 14 and SENP6 inh 12.
Screening Cc1ccc(/C=C/c2ccc3cccc(O)c3n2)s1 returned SENP7 block 4, SENP8 block-1 -41, SENP8 block-2 8, TRAIL sens C8 25 and SENP6 inh 10.
Cc1ccc(NCc2ccccc2OCc2ccccc2F)cc1 was read as PPC-1+TRAIL kill 28, SENP7 block 9, SENP8 block-1 10, SENP8 block-2 8, TRAIL sens C8 -1 and SENP6 inh 23.
Screening CCCCNC(=O)C(CC)(ONc1ccccc1C(F)(F)F)c1ccccc1OC (centres undefined) returned SENP7 block 5, SENP8 block-1 21, SENP8 block-2 -1, TRAIL sens C8 8 and SENP6 inh 4.
`Cc1ccccc1-c1nnc(SCc2ccc(F)cc2)o1` gave PPC-1+TRAIL kill 23, SENP7 block -9, SENP8 block-1 0, SENP8 block-2 -21, TRAIL sens C8 21 and SENP6 inh -14.
Screening CCCCC(=O)OCC(=O)c1ccc(OCC)cc1 returned PPC-1+TRAIL kill 26, SENP7 block 51*, SENP8 block-1 9, SENP8 block-2 40, TRAIL sens C8 0, SENP6 inh 55*, SENP8 confirm 20, SENP6 conf 36, SENP7 confirm 80*, Casp3 SENP sel 64* and Luc interf 46.
Screening COc1ccc(NC(=O)C(=O)NCC2CCCN2S(=O)(=O)c2cccs2)cc1 (centres undefined) returned SENP7 block 5, SENP8 block-1 12, SENP8 block-2 3, TRAIL sens C8 26 and SENP6 inh -9.
O=C1CCCC(O)=C1N=Nc1cccc(C(=O)O)c1 was read as PPC-1+TRAIL kill 11, SENP7 block 80*, SENP8 block-1 21, SENP8 block-2 61*, TRAIL sens C8 3, SENP6 inh 77*, SENP8 confirm 14, SENP6 conf 78*, SENP7 confirm 96*, Casp3 SENP sel 22 and Luc interf 70*.
For O=C(Nc1ccc2oc(=O)ccc2c1)c1cc2ccccc2o1 the results were PPC-1+TRAIL kill 22, SENP7 block 7, SENP8 block-1 -335, SENP8 block-2 8, TRAIL sens C8 34 and SENP6 inh 8.
`c1ccc2c(Nc3nnc(-c4ccncc4)s3)cccc2c1` gave PPC-1+TRAIL kill 18, SENP7 block 3, SENP8 block-1 -105, SENP8 block-2 46, TRAIL sens C8 30, SENP6 inh 61*, SENP8 confirm 15, SENP6 conf 51*, SENP7 confirm 81*, Casp3 SENP sel 48 and Luc interf 5.
`CCOc1ccc(C(=O)COC(=O)CC)cc1` gave PPC-1+TRAIL kill 10, SENP7 block 11, SENP8 block-1 26, SENP8 block-2 -1, TRAIL sens C8 10 and SENP6 inh -2.
For COc1cccc(N(CC(=O)NC2CCCCC2)C(=O)CCCC(=O)Nc2ccccn2)c1 the results were SENP7 block 4, SENP8 block-1 1, SENP8 block-2 -4, TRAIL sens C8 5 and SENP6 inh -4.
Screening N#C/C(=C(/O)c1ccc([N+](=O)[O-])s1)c1nc2ccccc2[nH]1 returned PPC-1+TRAIL kill 26, SENP7 block 52*, SENP8 block-1 32, SENP8 block-2 3, TRAIL sens C8 44*, SENP6 inh 20, SENP8 confirm 5, SENP6 conf 8, SENP7 confirm 6, Casp3 SENP sel 16 and Luc interf 5.
